# Most compounds without a hit are left out; they make up all but 2.7% or so of the library.
# GLP1R inv ag – GLP-1 receptor (human) inverse agonism | 410,000 compounds, 1.6% hits | P43220 | HEK293 GLP-1R CRE-luciferase, luminescence, 24 h; GLP-1R form is constitutively active | Potency, µM (highest dose often 38.3 µM), for the others: top-dose activity change, negative = inhibition, usual class: inhibitors; further: on the % scale 0 is the no-effect control and ±100 the full control effect; nearly all actives have a fitted effect of over 55% in size
# Target sequence (P43220 whole entry, looked up): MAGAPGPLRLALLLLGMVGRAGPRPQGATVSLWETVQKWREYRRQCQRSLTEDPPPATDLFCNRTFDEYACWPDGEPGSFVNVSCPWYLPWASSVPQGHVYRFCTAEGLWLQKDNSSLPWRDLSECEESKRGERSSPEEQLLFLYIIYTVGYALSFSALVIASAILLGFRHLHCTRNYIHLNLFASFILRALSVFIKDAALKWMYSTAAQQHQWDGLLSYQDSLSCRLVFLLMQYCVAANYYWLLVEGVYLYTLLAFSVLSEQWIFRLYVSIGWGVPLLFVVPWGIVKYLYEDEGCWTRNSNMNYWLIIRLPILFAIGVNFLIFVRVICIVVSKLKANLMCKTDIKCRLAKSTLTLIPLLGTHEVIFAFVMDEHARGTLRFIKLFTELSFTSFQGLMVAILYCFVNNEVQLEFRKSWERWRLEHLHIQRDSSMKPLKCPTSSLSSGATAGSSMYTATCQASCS
#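 Stable HEK293 clone (constitutively active GLP-1R + cAMP-response luciferase); 200 cells/uL plated, 12 h pre-culture, compound 24 hr, 37 deg C/5% CO2; detection reagent 12 min RT; luminescence.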
# BRCA1 expr act – BRCA1 expression activation | MCF7-BRCA1-FFLuc reporter, luminescence, 48 h; response scale: scaled: vehicle 0%, 10 µM genistein 100% | Potency, µM (titrated, usually from 46.1 µM), without a hit: at the top dose activation, hits mostly activators | 380,000 compounds, 1.1% hits; further: nearly all actives have a fitted effect of over 80% in size
#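 MCF7-BRCA1-FFLuc, 2000 cells/well; 2 h attach, 37 °C/5% CO2; compound 48 h; luciferase substrate 15 min; luminescence end-point. Norm. to genistein 10 microM max activation and DMSO; concentration-response curves fitted.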
# Integrin act MD – activates integrin-mediated alleviation for muscular dystrophy | alpha7betagal myoblasts, beta-gal FDG fluorescence, 48 h | Potency, µM (series often up to 38.3 µM), without a hit: at the top dose activation, most hits filed as activators | 350,000 compounds, 0.064% hits | AID 624291;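 further: 100% = response of the positive control SU9516; nearly all actives have a fitted effect of over 60% in size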
#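 alpha7betagal+/- myoblasts (passage 13, 250/well) treated 48 h at 37C with compounds at 1:260 dilution of DMSO stock. Lysed, then beta-galactosidase activity read as FDG fluorescence (ex 480/em 540) after 30 min, with pre-read for autofluorescence.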
# GLP1R ag – agonists of human GLP-1 receptor. 380,000 compounds, 0.007% hits. HEK293 GLP-1R CRE-luciferase, luminescence, 4-6 h; cells express a hypersensitive GLP-1R form. P43220. Potency, µM (titrated, usually from 45.6 µM), without a hit: at the top dose activation, usual class: activators. AID 624172; further: % of control where 0% means no effect
# HEK293 tox – cytotoxicity counter-screen for GLP-1 receptor inverse agonists | HEK293 cAMP-luciferase reporter cells, luminescence, 24 h | Potency, µM (series often up to 38.3 µM), inactives show top-dose activity change, negative = inhibition, usual class: inhibitors | 410,000 compounds, 0.13% hits | AID 624418;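 further: loss of luciferase light is scored as toxicity; on the % scale 0 is the no-effect control and ±100 the full control effect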
#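 Here, cytotoxicity is scored as loss of luminescence. The MLSMR collection was tested on cells seeded in medium containing 10% Nu serum, with a 24 hr compound exposure preceded by 12 hours of culture.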
# Numbers without * were called inactive; ? = inconclusive; . = no result given. The call rests on the fitted dose curve; in most records, active means well fitted curve in the direction sought with a large enough effect; inconclusive means small, poorly fitted or top-dose-only effect, or another doubt; inactive means no such curve, though single readings can be large; an effect the other way counts as inactive or inconclusive. Potency means the concentration at half of the fitted maximal effect.
SMILES,GLP1R inv ag,BRCA1 expr act,Integrin act MD,GLP1R ag,HEK293 tox
O=C(Nc1ccncc1)Nc1cccc(C(F)(F)F)c1,10µM*,1.4%,1.2%,-3.2%,-16.0%
COc1cccc(NC(=O)CSc2nnc(-c3ccoc3C)n2-c2ccccc2)c1,11.2µM*,-11.7%,1.6%,4.0%,1.7%
Cc1cc(/C=C2\SC(=S)NC2=O)c(C)n1-c1cccc(O)c1,21.6%,2.82µM*,?,-0.8%,-11.9%
NC(=O)C1CCN(c2nc(-c3cccc(Cl)c3)cs2)CC1,.,3.98µM*,.,21.2%,.
CCSc1nnc(Nc2ccccc2)s1,9.7%,11.2µM*,-14.6%,3.3%,-0.2%
Cc1ccc(NC(=O)c2sc3nc4c(cc3c2N)CN(Cc2ccccc2)CC4)cc1,?,.,.,.,1.1%
Cc1nc(COC(=O)c2c(C)nn(-c3ccccc3)c2C)cs1,36.7%,12.6µM*,10.5%,16.7%,-7.6%
CCCN(CCC)c1nc(N)nc(-c2cc(Cl)ccc2OC)n1,8.91µM*,-30.9%,-8.4%,22.5%,-17.8%
N#Cc1nc(-c2ccco2)oc1N1CCN(C(c2ccccc2)c2ccccc2)CC1,10µM*,-1.6%,-12.0%,3.2%,-5.0%
COc1ccc(CCn2c(=S)[nH]c(=O)c3c(C)cc(C)nc32)cc1OC,.,-20.7%,.,.,.
Cc1cc(/C=N/Nc2ncnc(N)c2[N+](=O)[O-])c(C)n1-c1ccccc1,2.24µM*,-80.7%,-12.9%,-6.0%,?
Cc1c(Br)c([N+](=O)[O-])nn1CC(=O)N1CCN(C23CC4CC(CC(C4)C2)C3)CC1,10µM*,-32.8%,0.0%,1.8%,-16.2%
CCOc1cc(/C=N/NS(=O)(=O)c2ccccc2)ccc1OS(=O)(=O)c1ccc(C)cc1,8.91µM*,-16.4%,-19.4%,-11.2%,-8.4%
CN(C)S(=O)(=O)c1ccc(C(=O)NCCOc2ccc(F)cc2)cc1,0.0%,11.2µM*,-11.6%,-7.5%,-18.0%
Cc1onc(-c2c(Cl)cccc2Cl)c1C(=O)N1CCN(c2ccc(F)cc2)CC1,12.6µM*,-33.0%,-2.7%,11.3%,-14.6%
O=C(c1ccc(NS(=O)(=O)c2ccc(F)cc2)cc1)N1CCN(c2ccccc2O)CC1,7.1%,-23.1%,-16.6%,8.9%,-4.7%
Cc1ccccc1-c1ccc2c(c1)O[C@@H](CN(C)C(=O)Nc1ccc(C(F)(F)F)cc1)[C@H](C)CN([C@@H](C)CO)S2(=O)=O,6.31µM*,0.0%,-55.9%,5.8%,-8.6%
COc1ccc2ccccc2c1CN1CCN(C(=O)c2ccccc2)CC1,10µM*,-29.0%,-8.4%,-2.6%,-7.8%
Cc1ccc2nc(Nc3cccc(C(F)(F)F)c3)c3nnnn3c2c1,2.4%,.,.,.,4.7%
OCCn1c(-c2ccc(F)cc2)csc1=Nc1ccccc1,?,19.2%,17.0%,2.0%,-5.6%
Cc1cc(Br)ccc1NC(=O)c1cc2c(s1)-c1ccccc1SC2,10µM*,.,.,.,-6.9%
CC(OC(=O)c1ccccc1OCC(=O)Nc1ccc(Br)cc1)C(=O)NC1CCCC1 (configuration not stated),.,14.6%,.,.,.
Cc1ncoc1C(=O)N1CCc2c([nH]c3ccccc23)C1C(C)(C)C (configuration not stated),-27.3%,-29.2%,-27.3%,1.6%,1.6%
Cc1ccc2c(C(=O)CNC3=NCCS3)c(C)[nH]c2c1,.,-10.0%,.,.,.
COc1ccc(/C=C2\SC(=O)N(CCNC(=O)C3CSC4(C)CCC(=O)N34)C2=O)cc1 (configuration not stated),-10.5%,28.7%,-10.3%,0.7%,-6.0%
SMILES,GLP1R inv ag,BRCA1 expr act,Integrin act MD,GLP1R ag,HEK293 tox
CC(=O)c1ccc(NC(=O)c2cc(Cl)sc2Cl)cc1,-1.6%,3.98µM*,13.4%,4.1%,-14.7%
O=C(CSC1=Nc2ccccc2C2=NC(Cc3ccccc3)C(=O)N12)Nc1ccccc1C(F)(F)F (configuration not stated),4.9%,.,.,.,-5.6%
Cc1ccc(/C=C/C(=O)Nc2ccncc2)o1,0.5%,19.7%,10.2%,1.9%,14.8%
O=C(NCc1nc(-c2ccccc2)no1)c1cccs1,0.0%,-4.6%,-5.5%,8.6%,4.4%
O=C(Nc1cc2c(cc1C(=O)c1ccccc1Br)OCCO2)c1cccc(Cl)c1,4.5%,15.4%,.,0.5%,2.9%
Cc1ccccc1NC(=O)Nc1ccc2c(c1)OCO2,17.5%,5.62µM*,10.3%,-1.4%,-7.3%
Cc1ccc(C(C)NC(=S)NCc2ccc(F)cc2)cc1C (configuration not stated),8.91µM*,11.5%,0.0%,4.8%,-1.2%
COc1cccc(NC(=O)CN(C)C(=O)C(Sc2ccccc2)c2ccccc2)c1 (configuration not stated),11.2µM*,-30.3%,-5.1%,4.9%,-10.1%
COc1ccc(Br)cc1CNC(=O)c1ccc2c(c1)nc1n2CCCCC1,?,.,.,.,-8.5%
Cc1ccc(C(=O)NCCSC(C)(C)C)cc1,?,31.3%,15.3%,-26.1%,-0.9%
CC(C)CC(=O)Nc1ccc2nc(SCC(=O)N3CCc4ccccc43)sc2c1,-21.5%,-0.4%,.,.,-12.7%
NNC(=O)Nc1cccc(C(F)(F)F)c1,10.3%,0.0%,0.1%,-0.2%,1.4%
Cc1ccc2c(c1)c(N=NC(N)=S)c(O)n2Cc1ccccc1,-3.8%,-15.2%,-10.2%,7.8%,?
CC(=O)Nc1nc(C)c(C(C)=O)s1,2.2%,-28.6%,13.8%,1.2%,-8.6%
O=C(c1ccc(OC2CCN(CCc3ccccc3)CC2)cc1)N1CCCCC1CCCO (configuration not stated),11.2µM*,-0.9%,-17.0%,-4.5%,-9.8%
O=C(NCCC1=CCCCC1)c1ccc2c(c1)N(Cc1ccccc1F)C(=O)c1ccccc1S2=O (configuration not stated),?,18.6%,.,-2.6%,0.3%
CCCCC[C@H](C)N1C[C@@H](COCc2ccccc2)Oc2cc(N3CC[C@@H](O)C3)ccc2S1(=O)=O,10µM*,-27.1%,.,-2.7%,?
CC(NC(=O)c1ccco1)c1nc(-c2ccc(C(C)(C)C)cc2)no1 (configuration not stated),10µM*,9.2%,1.4%,19.3%,-21.1%
CCOc1ccccc1OCC(=O)Nc1cccc(S(=O)(=O)N2CCCCCC2)c1,?,-44.9%,-45.4%,1.9%,3.0%
COC(=O)[C@@H](NC(=O)Nc1ccc(C(C)=O)cc1)C(C)C,0.0%,1.1%,8.1%,-18.1%,-10.2%
Cc1cccc(C(=O)NNC2=C(C(=O)C(F)(F)F)CCC2)c1O,2.82µM*,-57.5%,-28.3%,-10.4%,?
O=C(NNc1cccc(Cl)c1)c1cccnc1Cl,1.26µM*,27.0%,-23.6%,-2.0%,-33.7%
COc1cccc(Cn2c(SCC(=O)N3CCN(c4ccc(F)cc4)CC3)nc3ccccc32)c1,2.0%,.,.,.,1.5%
Cc1c(C(=O)N2CCC(c3nc4ccccc4s3)CC2)oc2ccc(Cl)cc12,-29.7%,.,.,.,3.5%
